According to PubChem BioAssay (NCI):
The panel holds about 83,000 compounds, 20% with a hit somewhere; the sample as a whole holds those more often.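 Percent growth is the endpoint: 0 to 100 indicates growth inhibition (40 means 60% inhibition), 0 means no net growth, and negative values indicate cell death.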 The source made the active and inactive calls.

What follows are compounds tested on MOLT-4 leukemia (assay: NCI-60 one-dose screen, 48 h (100 = growth as untreated, 0 = no growth, -100 = all killed)). Settings: 10 µM unless noted.
Method: Growth inhibition of the MOLT-4 human tumor cell line is measured as a screen for anti-cancer activity. Cells are grown in 96 well plates and exposed to the test compound for 48 hours. Compounds are tested at a single concentration, which is 10^-5 M for most compounds. The reported endpoint is percent growth (GI% or GIPRCNT), where numbers from 0 - 100% represent growth inhibition, and numbers from -100% - 0 represent cell death. For example, a value of 40 represents 60% growth inhibition. A value of 0 means no net growth occurred over the course of the experiment. A value of -40 indicates 40% of cells at the beginning of the experiment died by the end of the experiment. A value of -100 means all cells are dead at the end of the experiment.
NCI-60 Human Tumor Cell Lines Screen was performed using the standard one-dose NCI protocol, which is described in more detail at https://dtp.cancer.gov/discovery_development/nci-60/default.htm.
Compounds with GIPRCNT values below 10 were considered active. Activity score was based on GIPRCNT using the following formula: […]
Score is 0 for GIPRCNT values of 100 or above, 50 for GIPRCNT values of 0, and 100 for GIPRCNT values of -100.

SMILES	growth
CCNC(=O)Oc1ccc(/C(=C(/C)Cc2ccc(OC)cc2)c2ccc(OCCN3CCCCC3)cc2)cc1	31.4% (inactive)
N#Cc1c(-c2ccccc2)nc(SCc2nnc(-c3ccc(Cl)cc3)o2)[nH]c1=O	79.9% (inactive)
Cn1ccc(=O)nc1	74.6% (inactive)
O=S(=O)(NCCNc1nccc(-c2c(-c3cccc(O)c3)nc3occn23)n1)c1ccc(Br)cc1	10.2% (inactive)
CN1CCN(Cc2ccc(NC(=O)c3cncc(C#Cc4cnc(N)c5ncccc45)c3)cc2C(F)(F)F)CC1	14.5% (inactive)
CCN1CCN(c2cc(C)nc(N(CCNc3ccnc4cc(Cl)ccc34)Cc3ccc4c(c3)OCO4)n2)CC1	-34.1% (active)
COc1cc(/C=C/C(=O)/C=C(O)/C=C/c2ccc(OC(=O)C34CC5CC(CC(C5)C3)C4)c(OC)c2)ccc1OC(=O)C12CC3CC(CC(C3)C1)C2	116% (inactive)
CCN1C(=O)N(CC)C2C1N=C(SCc1ccc(Cl)cc1)N2/N=C/C=C/c1ccccc1OC (stereo not given)	55.3% (inactive)
CC1(C)CC[C@]2(CO)CC[C@]3(C)[C@H](CC[C@@H]4[C@@]5(C)CCCNC(C)(C)[C@@H]5CC[C@]43C)[C@H]2[C@H]1O	54.1% (inactive)
O=C(N/N=C\c1cccc([N+](=O)[O-])c1)N/N=C/c1cccc([N+](=O)[O-])c1	106% (inactive)
O=S(=O)(Oc1ccc(Br)cc1)c1ccc(Cl)cc1	85.1% (inactive)
Cc1ccc(NC(=O)Cn2c(Br)nc3c2c(=O)n(C)c(=O)n3C)cc1	58.8% (inactive)
CCN(CC)CCN1C(=O)c2c(c(C)c3c(oc4ccc(OC)cc43)c2C)C1=O	96.2% (inactive)
CCOC(=O)C1=C(C)C(Cl)=N/C1=C\c1[nH]c(Cl)c(C)c1C(=O)OCC	80.3% (inactive)
COc1ccc(/C=C/C(=O)c2cc(OC)c(OC)c(OC)c2)cc1OCC(=O)Nc1nc2ccc(OC(F)(F)F)cc2s1	0.429% (active)
Cc1ccc(S(=O)(=O)c2nc(-c3ccccc3)oc2Sc2nc3ccccc3s2)cc1	12.3% (inactive)
Cc1ccc(-c2csc(N(C(=O)N3CCN(c4cc5c(cc4F)c(=O)c(C(=O)O)cn5C4CC4)CC3)c3ccccc3)n2)cc1	16.6% (inactive)
Cn1c(=O)c2[nH]c(SCC(=O)Nc3ccc(C(=O)/C=C/c4ccccc4Cl)cc3)nc2n(C)c1=O	87.4% (inactive)
Cn1c2c(c3ccc(Cl)c(Cl)c31)C(C#N)C(C)(C)NC2=O (stereo not given)	59.4% (inactive)
O=C(Nc1ccccc1O)c1ccc(CNC(=O)c2ccsc2Nc2ccnc(C(F)(F)F)c2)cc1	4.64% (active)

SMILES	growth
CC(C)(C)n1cc(-c2ccnc(NCCNS(=O)(=O)c3ccc(O)cc3)c2)c(-c2cccc(O)c2)n1	95.1% (inactive)
C/C(Cc1ccc(Cl)cc1)=C(\c1ccc(OCCCN(C)C)cc1)c1ccc(OC(=O)Cc2ccccc2)cc1	77.3% (inactive)
CC(C)=CCNc1ncnc2c1ncn2C1OC(CO)C(O)C1O (stereo not given)	-26.6% [1 mM] (active)
C[C@@H]1O[C@@H](O[C@@H]2C[C@H](c3ccc4c(c3O)C(=O)C3=C(C4=O)[C@@]4(O)C(=O)C[C@](C)(O)C[C@@]4(O)C=C3)O[C@H](C)[C@H]2O)CC[C@@H]1O[C@H]1C[C@@H](O)[C@H](O)[C@@H](C)O1	86.6% (inactive)
N#C/C(=C\c1ccc(-c2cccc(C(F)(F)F)c2)o1)c1ccccc1	89.7% (inactive)
CC1(C)NCCC[C@]2(C)[C@H]3CC[C@H]4[C@H]5[C@H](C(=O)/C=C/c6cccnc6)CCC[C@]5(CO)CC[C@@]4(C)[C@]3(C)CC[C@@H]12	7.39% (active)
CC(=O)c1ccc(Nc2nccc(-c3ccc4ccccc4c3)n2)cc1	74.4% (inactive)
CCOC(=O)c1ccccc1-c1c2ccc(=[N+](C)C)cc-2oc2cc(N(C)C)ccc12	31.5% (inactive)
COc1cc(/C=C2\CN(S(=O)(=O)c3ccccc3)C/C(=C\c3cc(CN4CCCCC4)c(O)c(OC)c3)C2=O)cc(CN2CCCCC2)c1O	-20.6% (active)
CNCc1cccc2c1OCCOCCOCCNS(=O)(=O)c1ccc(cc1)-c1cnc(N)c(n1)C(=O)N2	8.14% (active)
COc1ccc(-c2cc(-c3ccccc3)nc(N3CCN(CCNc4ccnc5cc(Cl)ccc45)CC3)n2)cc1	-1.76% (active)
CCCCCN(CCCCC)CC(O)c1cc(C)c2ccc3cc(C(C)C)ccc3c2c1 (stereo not given)	-21.5% (active)
CS(=O)(=O)c1nnc(-c2ccccc2)s1	88.1% (inactive)
CCN1C(=O)N(CC)C2C1NN=c1s/c(=C\c3ccc(C(F)(F)F)cc3)c(=O)n12 (stereo not given)	10.9% (inactive)
FC(F)(F)c1ccc(Cn2cc(CSc3nc4ccccc4s3)nn2)cc1	98.1% (inactive)
Cc1nc2sc(C(=O)Nc3cccc(Br)c3C)c(N)c2cc1C(O)c1ccccc1 (stereo not given)	12% (inactive)
COc1cc(C2C(C(=O)OCc3ccccc3)=C(C)NC(C)=C2C(=O)OCc2ccccc2)cc(OC)c1OC	-9.95% (active)
Cc1ccc(C)c(/C=C2\CN(C(=O)OC(C)(C)C)C/C(=C\c3cc(C)ccc3C)C2=O)c1	7.4% (active)
O=C(O)/C=C/C(=O)Nc1cccc(Cn2nnc3cc(Cl)c(Cl)cc32)c1	97.1% (inactive)
NC1(CO)COC(c2ccccc2)OC1 (stereo not given)	89% (inactive)
